These results are taken from PubChem BioAssay AID504894 (National Center for Advancing Translational Sciences (NCATS), 2011).

Fewer than 10 of roughly 330,000 compounds were called active. Only a sample is shown. A number with no mark means an inactive call. The call rests on the fitted dose curve; in most records, active means well fitted activation curve with a large enough effect; inconclusive means small, poorly fitted or top-dose-only effect, or another doubt; inactive means no such curve, though single readings can be large or run the other way.

The assay can be described thus: Activators of T cell receptors: qHTS campaign. Further: % of control where 0% means no effect. As to conditions: primary human leukocytes, anti-CD3, IL-2 HTRF, 48 h; series mostly up to 9.22 µM; activation of IL-2 secretion: at the top concentration. The source says:
Normally activation of naive T cells requires two signals. 1. A signal through the T cell receptor (TCR) which provides antigen specificity to the response. 2. Signals through co-stimulatory molecules, which are necessary for proliferation, survival and cytokine production. In the absence of co-stimulatory signals T cells are not effectively activated, and may even be rendered anergic or unresponsive to subsequent signaling. This lack of costimulation has been shown in multiple model systems to be a major factor in the limited strength and effectiveness of anti-tumor T cell responses. The goal of this project is to identify small molecule compounds that will stimulate T cell activation in the presence of TCR signaling but in the absence of co-stimulatory signals, thereby allowing activation of naive T cells in the absence of co-stimulation. Identification of such compounds would have clear experimental and clinical applications in instances where desirable antigen-specific immune responses are not generated due to a lack of co-stimulation, for example in the generation of anti-tumor responses. In collaboration between the National Cancer Institute and NIH Chemical Genomics Center, a high-throughput amenable screen was developed to discover small molecules that co-stimulate and activate human T cell receptors. The screen will be carried out using a novel homogeneous time resolved fluorescence energy transfer (HTRF) assay to measure production of the cytokine IL-2 by activated T cells and will be tested against the NIH Molecular Libraries Small Molecule Repository (MLSMR). NIH Chemical Genomics Center [NCGC] NIH Molecular Libraries Probe Centers Network [MLPCN] MLPCN Grant: MH090820-01 Assay Submitter (PI): Richard Hodes, National Cancer Institute, NIH
Primary human leukocytes are incubated with a-CD3 beads and compounds for 48 hr. The amount of secreted IL-2 is then assayed with a HTRF IL-2 kit. The presence of IL-2 cytokine captures the detection reagents and brings the a-IL-2-K and a-IL-2-d2 into close proximity. Upon excitation with 320nm light, the europium cryptate is capable of transferring energy to acceptor molecules within close proximity, resulting in acceptor molecule emission at 665nm.
Background: In qHTS, concentration-response curves come from the screen itself.
For the compound `C#CCOCCOCCOCCNc1nc(N2CCN(C(=O)Cn3cc(CCO)nn3)CC2)nc(N2CCN(C(=O)[C@H](CCCCN)n3cc(CCCC)nn3)CC2)n1`, the “activation of IL-2 secretion” value is -0.341%.

For the compound `C[C@]12CCC(=O)C=C1C=CC1C2CC[C@@]2(C)C1CC[C@@]21CCC(=O)O1` (some centres not stated), the “activation of IL-2 secretion” value was -6.09%.

With `CC(=O)Nc1ccc(C(=O)Nc2cc(S(=O)(=O)N3CCOCC3)ccc2N2CCOCC2)cc1`, the “activation of IL-2 secretion” value was 5.5%.

On to `C=CC(=O)Nc1ccc(Nc2ccnc(Nc3ccc(N4CCN(C)CC4)cc3)n2)cc1`, for which the “activation of IL-2 secretion” value was 7.98%.

As for `Cc1ccc(C)c(S(=O)(=O)N(C)c2ccc(OC(=O)C3CCN(C(=O)c4ccc(F)cc4)CC3)cc2)c1`, the “activation of IL-2 secretion” value is 3.39%.

`Cc1c(NS(=O)(=O)c2cccc(C(=O)Nc3ccc(SC(F)F)cc3)c2)c(=O)n(-c2ccccc2)n1C`: the “activation of IL-2 secretion” value is -2.41%.

On to `C[C@@H]1ON(C)[C@H]2C[C@H]3c4cc(N5CCN(C)CC5)ccc4CCN3C(=O)[C@@H]12`, for which the “activation of IL-2 secretion” value is 6.04%.

Consider `Cc1onc(-c2c(F)cccc2Cl)c1C(=O)Nc1cccc(S(=O)(=O)N2CCCCC2)c1`, for which the “activation of IL-2 secretion” value was 5.63%.

With `O=C(CC1Sc2ccccc2NC1=O)NNc1ccc(Cl)c(Cl)c1` (configuration not stated), the “activation of IL-2 secretion” value was -9.29%.

`CCC(=O)N1CCc2cc(Br)c(S(=O)(=O)NCCN3CCCCC3CC)cc21` (configuration not stated): the “activation of IL-2 secretion” value was -2.39%.

Regarding `CC(C)Cn1cnc2c(SCc3ccc(Cl)cc3)nc(N)nc21`, the “activation of IL-2 secretion” value is 0.446%.

For `O=C1NCC(c2ccccc2)(c2ccccc2)C(=O)N1`, the “activation of IL-2 secretion” value is -1.83%.

For the compound `COC[C@@H]1NS(=O)(=O)c2ccc(Br)cc2O[C@H]1c1ccccc1`, the “activation of IL-2 secretion” value was 6.54%.

Take `CN1CCC(N(C)C(=O)c2ccc(Cl)c(S(=O)(=O)Nc3ccc(Cl)cc3)c2)CC1`: the “activation of IL-2 secretion” value is 1.82%.

On to `Cc1cc2c(cc1C)NC1(C[C@H]3CCC(=O)N4CC[C@@H](C1)[C@@H]34)C(=NC(C)(C)CC(C)(C)C)N2` (some centres not stated), for which the “activation of IL-2 secretion” value was -11.4%.

For the compound `CN(C(=O)c1cccc(NC(=O)Cc2ccc(NC(=O)C3CCCN(C(=O)C4CC4)C3)cc2)c1)C1CC1` (configuration not stated), the “activation of IL-2 secretion” value was -3.14%.

Take `O=C1/C(=C\c2ccc(O)cc2)CCC1CNc1ccc(Cl)cc1` (configuration not stated): the “activation of IL-2 secretion” value was -0.0826%.

As for `O=C1C2C3C=CC(C3)C2C(=O)N1c1ncc([N+](=O)[O-])s1` (configuration not stated), the “activation of IL-2 secretion” value is 0.761%.

With `NNc1cccc(C=Cc2ccccc2)cc1=O`, the “activation of IL-2 secretion” value is -0.278%.

Take `COc1ccc(-c2nnc(-c3ccc4ccccc4c3)o2)cc1`: the “activation of IL-2 secretion” value is -0.347%.

With `Cc1nc(N)sc1-c1ccccc1`, the “activation of IL-2 secretion” value was 6.41%.

Turning to `NC(=O)C1(Nc2ccc(-c3ccccc3)cc2)CCCC1`, the “activation of IL-2 secretion” value was -6.79%.

Regarding `CCN(CC)CCCN1C(=O)C(=O)/C(=C(/O)c2c(C)nc3ccccn23)C1c1ccc(C)o1` (configuration not stated), the “activation of IL-2 secretion” value is -1.01%.

As to `O=C1OC(Oc2ccc(Br)cc2)(c2ccccc2)c2ccccc21` (configuration not stated), the “activation of IL-2 secretion” value was 10.2%.

In the case of `CN(C)C(=S)N=c1ssc(=S)n1Cc1ccco1`, the “activation of IL-2 secretion” value is 3.1%.

Turning to `CN(C(=O)c1cccc(NC(=O)Cc2cccc(NC(=O)C3CCCN(C(=O)C4CC4)C3)c2)c1)C1CCC1` (configuration not stated), the “activation of IL-2 secretion” value is 0.256%.

Regarding `O=C(NNC(=O)c1ccccc1O)c1ccccc1O`, the “activation of IL-2 secretion” value is -2.99%.

With `O=C1CC(c2ccccc2)C(=O)N2C(=O)CC(c3ccccc3)C(=O)N12` (configuration not stated), the “activation of IL-2 secretion” value is -4.84%.

Consider `Nc1ccc2c(c1)C(=Cc1cccnc1)c1ccccc1-2`, for which the “activation of IL-2 secretion” value is -2.17%.

`CC(=O)c1ccc(NC(=O)C(C)OC(=O)c2ccc(NS(=O)(=O)c3ccc4[nH]c(=O)[nH]c4c3)cc2)cc1` (configuration not stated): the “activation of IL-2 secretion” value was 2.02%.

As to `CCOc1ccccc1NC(=S)C(=C([O-])c1ccc2c(c1)OCCO2)[n+]1ccc(CC)cc1`, the “activation of IL-2 secretion” value was -5.5%.

`O=C1C(Cl)=C(Oc2ccccc2)C(=O)c2ccccc21`: the “activation of IL-2 secretion” value is -2.03%.

On to `CSc1ncnc2c1ncn2CC(=O)C1CCC2C3CCC4=CC(=O)CCC4(C)C3CCC12C` (configuration not stated), for which the “activation of IL-2 secretion” value was 1%.

In the case of `O=S(=O)(O)c1cc2onnc2c2ccccc12`, the “activation of IL-2 secretion” value is 0.823%.

For `CCOC(=O)c1ccc2[nH]c(C)c(CN3CCN(C)CC3)c(=O)c2c1`, the “activation of IL-2 secretion” value is 2.26%.

With `COC1=CC(=O)OC(c2ccc(OC)cc2)C1` (configuration not stated), the “activation of IL-2 secretion” value was -4.88%.

In the case of `CCOC(=O)c1ccccc1OC(=O)Oc1ccccc1C(=O)OCC`, the “activation of IL-2 secretion” value was 12.8%.

On to `COc1ccc(CCN2CC(C(=O)OCC(=O)NCc3ccccc3Cl)CC2=O)cc1OC` (configuration not stated), for which the “activation of IL-2 secretion” value is 10.2%.

As for `O=C(CNC(=O)c1cc(S(=O)(=O)N2CCOCC2)ccc1N1CCCC1)Nc1ccc(F)c(F)c1`, the “activation of IL-2 secretion” value is 2.72%.

As for `COc1cc2[nH]c(O)c(C=O)c2cc1OC`, the “activation of IL-2 secretion” value was 1.43%.

As to `Cc1ccc(Nc2c(O)nc[nH]c2=O)cc1C`, the “activation of IL-2 secretion” value is -0.131%.

For the compound `NC(=O)C1(Nc2ccc([N+](=O)[O-])cc2)CCCC1`, the “activation of IL-2 secretion” value is -2.68%.

`O=C1COc2c1ccc(O)c2O`: the “activation of IL-2 secretion” value was -2.28%.

As for `O=C(Cc1ccc(Cl)cc1)c1ccccc1`, the “activation of IL-2 secretion” value was -1.31%.

For `c1ccc2c(c1)OC1OC2Oc2ccccc21`, the “activation of IL-2 secretion” value was -1%.

In the case of `CCc1ccc(C(=O)C(C)OC(=O)CN2C(=O)NC3(CCCC3)C2=O)cc1` (configuration not stated), the “activation of IL-2 secretion” value was 0.426%.

In the case of `CCOC(=O)C1CCCN(C(=O)Cn2ncc3c(=O)oc4ccc(C)cc4c32)C1` (configuration not stated), the “activation of IL-2 secretion” value was 3.09%.

Take `CC(=O)OCC1(O)CC23CCC4c5ccoc5CCC4(C)C2CCC1C3` (configuration not stated): the “activation of IL-2 secretion” value was -4.8%.

For `CC(=O)CSc1nc(CCc2ccccc2)c(C#N)c(=O)[nH]1`, the “activation of IL-2 secretion” value was -2.27%.

For `CCN(CC)CCCC(C)n1c2nc(=O)[nH]c(=O)c-2nc2cc(Cl)ccc21` (configuration not stated), the “activation of IL-2 secretion” value is -2.28%.

As for `c1ccc(-c2c[nH]c(-c3ccccc3)c2)cc1`, the “activation of IL-2 secretion” value was -2.6%.

On to `O=C(NCC1(N2CCCCC2)CCCCC1)c1cccc(S(=O)(=O)Nc2ccccc2Cl)c1`, for which the “activation of IL-2 secretion” value is -1.93%.
